The results in this text go back to PubChem BioAssay (NCI).

Compounds without any hit were thinned out: in the full panel of roughly 79,000, 15% have a hit. Values without a mark were called inactive. Active and inactive are the calls of the source. No stated cut-off is given here; in the data, active means growth inhibition above about 70%; inactive means the rest.

Assay [1] is described as follows: NCI Yeast Anticancer Drug Screen. Data for the rad50 strain (AID 155).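 Further: 0% = growth of vehicle-only cultures of the same strain.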 As to conditions: S. cerevisiae rad50 strain growth inhibition, stronger effect = higher value. The method in brief: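 Inhibition values express reduced yeast growth in compound-treated cultures relative to vehicle-treated controls.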
A short description of assay [2]: NCI Yeast Anticancer Drug Screen. Data for the mec2-1 strain (AID 157). The note with it: S. cerevisiae mec2-1 strain, stronger effect = higher value. The method in brief:
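Each compound was tested on mec2-1 yeast, a strain altered in DNA damage repair or cell cycle control. Growth inhibition is reported relative to vehicle.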

Assay [3] can be described thus: NCI Yeast Anticancer Drug Screen. Data for the sgs1 mgt1 strain (AID 161).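 Further: 0% = growth of cultures given vehicle only.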 As to conditions: S. cerevisiae sgs1 mgt1 strain, stronger effect = higher value. The method in brief:
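Inhibition of yeast growth, normalised to vehicle-treated controls, is reported for a strain bearing genetic alterations in DNA damage repair.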

Assay [4] is described as follows: NCI Yeast Anticancer Drug Screen. Data for the cln2 rad14 strain (AID 165).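 Further: 0% = growth equal to vehicle treated cultures.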 As to conditions: S. cerevisiae cln2 rad14 strain, stronger effect = higher value. The method in brief:
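Test compounds were added to cln2 rad14 yeast cultures; inhibition of growth was then determined by comparison with vehicle treatment.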

Assay [5] can be described thus: NCI Yeast Anticancer Drug Screen. Data for the bub3 strain (AID 167). As to conditions: S. cerevisiae bub3 mutant strain, stronger effect = higher value. The method in brief:
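Steps: expose the mutant yeast strain to compound; grow alongside vehicle-treated cultures; measure growth; express inhibition against the vehicle cultures.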

Assay [6] can be described thus: NCI Yeast Anticancer Drug Screen. Data for the mlh1 rad18 strain (AID 175). As to conditions: S. cerevisiae mlh1 rad18 strain growth inhibition, stronger effect = higher value. The method in brief:
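Inhibition values reflect reduced growth of mutant yeast versus vehicle-treated controls following compound exposure; the mutations affect DNA damage repair.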

Setting [7] is: at 5.0 µM (retest, dose inferred, filed as 0.5).
The mark [8] stands for this setting: at 50.0 µM (retest, dose inferred, filed as 5.0).

In the case of `O=C(O)CCSc1ncnc2nc[nH]c12`, the growth inhibition in assay [1] (setting [7]) is 3%; in assay [1] (setting [8]) it was 0%; in assay [1] (at 50.0 µM), -22.9%; in assay [2] (setting [7]), 1%; in assay [2] (setting [8]), -18%; in assay [2] (at 50.0 µM), -12.8%. In addition, the growth inhibition in assay [3] (setting [7]) was 0%; in assay [3] (setting [8]) it was -24%; in assay [3] (at 50.0 µM), -30.5%; in assay [4] (setting [7]) it was -25%; in assay [4] (setting [8]) it was -97%; in assay [4] (at 50.0 µM), 27.4%. The growth inhibition in assay [5] (setting [7]) was -10%; in assay [5] (setting [8]), -7%; in assay [5] (at 50.0 µM), -18.8%; in assay [6] (setting [7]) it was -7%; in assay [6] (setting [8]), -1%; in assay [6] (at 50.0 µM), -13.9%.
Turning to `O=Cc1ccc2ccc3ccccc3c2c1`, the growth inhibition in assay [1] (setting [7]) was -8%; in assay [1] (setting [8]), 85% (active); in assay [1] (at 50.0 µM) it was 85.9% (active); in assay [2] (setting [7]) it was 8%; in assay [2] (setting [8]) it was 66%; in assay [2] (at 50.0 µM), 41.4%. The growth inhibition in assay [3] (setting [7]) is 6%; in assay [3] (setting [8]), 56%; in assay [3] (at 50.0 µM) it was 79.1% (active); in assay [4] (setting [7]) it was -19%; in assay [4] (setting [8]), 94% (active); in assay [4] (at 50.0 µM), 21.2%. The growth inhibition was -27% in assay [5] (setting [7]); 95% (active) in assay [5] (setting [8]); 70.8% (active) in assay [5] (at 50.0 µM); -7% in assay [6] (setting [7]); 93% (active) in assay [6] (setting [8]); 84.9% (active) in assay [6] (at 50.0 µM).
Turning to `O=C1C(CCl)=CS(=O)(=O)c2ccccc21`, the growth inhibition in assay [1] (setting [7]) is 10%; in assay [1] (setting [8]), 99% (active); in assay [1] (at 50.0 µM), 99.1% (active); in assay [2] (setting [7]), 17%; in assay [2] (setting [8]), 99% (active); in assay [2] (at 50.0 µM) it was 99.3% (active). The growth inhibition in assay [3] (setting [7]) was 16%; in assay [3] (setting [8]), 99% (active); in assay [3] (at 50.0 µM) it was 99.2% (active); in assay [4] (setting [7]), 5%; in assay [4] (setting [8]) it was 99% (active); in assay [4] (at 50.0 µM) it was 99.3% (active). The growth inhibition was 4% in assay [5] (setting [7]); 99% (active) in assay [5] (setting [8]); 99.3% (active) in assay [5] (at 50.0 µM); 36% in assay [6] (setting [7]); 99% (active) in assay [6] (setting [8]); 99.2% (active) in assay [6] (at 50.0 µM).
Regarding `C/C=C/C(=O)NCC(C(C)C)/[N+]([O-])=N/O` (configuration not stated), the growth inhibition was 94% (active) in assay [1] (setting [7]); 95% (active) in assay [1] (setting [8]); 91.8% (active) in assay [1] (at 50.0 µM); 95% (active) in assay [2] (setting [7]); 95% (active) in assay [2] (setting [8]); 93.3% (active) in assay [2] (at 50.0 µM). Also, the growth inhibition is 97% (active) in assay [3] (setting [7]); 97% (active) in assay [3] (setting [8]); 93.3% (active) in assay [3] (at 50.0 µM); 80% (active) in assay [4] (setting [7]); 82% (active) in assay [4] (setting [8]); 91.2% (active) in assay [4] (at 50.0 µM). Moreover, the growth inhibition in assay [5] (setting [7]) is 87% (active); in assay [5] (setting [8]) it was 86% (active); in assay [5] (at 50.0 µM), 91.8% (active); in assay [6] (setting [7]) it was 97% (active); in assay [6] (setting [8]) it was 97% (active); in assay [6] (at 50.0 µM), 91.9% (active).
Consider `CC([C@H]1CCC2C3CCC4CC5(CC[C@]4(C)C3CC[C@@]21C)c1ccccc1C(=O)N5C)N(C)C` (some centres not stated), for which the growth inhibition in assay [1] (setting [7]) was -11%; in assay [1] (setting [8]) it was 81% (active); in assay [1] (at 50.0 µM) it was 83.3% (active); in assay [2] (setting [7]), -11%; in assay [2] (setting [8]), 55%; in assay [2] (at 50.0 µM), 89.4% (active). The growth inhibition is 11% in assay [3] (setting [7]); 87% (active) in assay [3] (setting [8]); 89.6% (active) in assay [3] (at 50.0 µM); 14% in assay [4] (setting [7]); 85% (active) in assay [4] (setting [8]); 73.3% (active) in assay [4] (at 50.0 µM). In addition, the growth inhibition is 6% in assay [5] (setting [7]); 83% (active) in assay [5] (setting [8]); 86.5% (active) in assay [5] (at 50.0 µM); 18% in assay [6] (setting [7]); 84% (active) in assay [6] (setting [8]); 78.2% (active) in assay [6] (at 50.0 µM).
In the case of `CC(C)C1=C(O)c2ccccc2C(=O)C1=O`, the growth inhibition in assay [1] (setting [7]) was -9%; in assay [1] (setting [8]) it was 97% (active); in assay [1] (at 50.0 µM), 86.8% (active); in assay [2] (setting [7]) it was 13%; in assay [2] (setting [8]), 94% (active); in assay [2] (at 50.0 µM), 78.7% (active). For the same compound, the growth inhibition was 38% in assay [3] (setting [7]); 97% (active) in assay [3] (setting [8]); 90.5% (active) in assay [3] (at 50.0 µM); -21% in assay [4] (setting [7]); 86% (active) in assay [4] (setting [8]); 62.6% in assay [4] (at 50.0 µM). Besides, the growth inhibition in assay [5] (setting [7]) is 11%; in assay [5] (setting [8]), 97% (active); in assay [5] (at 50.0 µM), 84.3% (active); in assay [6] (setting [7]), 18%; in assay [6] (setting [8]), 98% (active); in assay [6] (at 50.0 µM), 90.2% (active).
`CCCCN(C(=O)c1ccccc1)C1CCC(=O)c2[nH]c3ccccc3c21` (configuration not stated): the growth inhibition in assay [1] (setting [7]) is -3%; in assay [1] (setting [8]) it was 1%; in assay [1] (at 50.0 µM) it was 85.5% (active); in assay [2] (setting [7]), -15%; in assay [2] (setting [8]) it was -28%; in assay [2] (at 50.0 µM) it was 89.3% (active). In addition, the growth inhibition in assay [3] (setting [7]) is -7%; in assay [3] (setting [8]), 20%; in assay [3] (at 50.0 µM) it was 76% (active); in assay [4] (setting [7]) it was -13%; in assay [4] (setting [8]), -1%; in assay [4] (at 50.0 µM), 83.5% (active). Besides, the growth inhibition in assay [5] (setting [7]) is -18%; in assay [5] (setting [8]) it was 12%; in assay [5] (at 50.0 µM), 80.6% (active); in assay [6] (setting [7]), 2%; in assay [6] (setting [8]) it was -15%; in assay [6] (at 50.0 µM) it was 69.5%.
Turning to `O=C(NCC#CCO)C(F)(F)F`, the growth inhibition was -15% in assay [1] (setting [7]); -1% in assay [1] (setting [8]); -0.9% in assay [1] (at 50.0 µM); -14% in assay [2] (setting [7]); -18% in assay [2] (setting [8]); 13.2% in assay [2] (at 50.0 µM). For the same compound, the growth inhibition in assay [3] (setting [7]) is -3%; in assay [3] (setting [8]) it was -8%; in assay [3] (at 50.0 µM), 11.7%; in assay [4] (setting [7]), 3%; in assay [4] (setting [8]), 9%; in assay [4] (at 50.0 µM), 47.8%. Moreover, the growth inhibition in assay [5] (setting [7]) was -21%; in assay [5] (setting [8]) it was -5%; in assay [5] (at 50.0 µM), 11.1%; in assay [6] (setting [7]), -5%; in assay [6] (setting [8]), -10%; in assay [6] (at 50.0 µM), 45.1%.
Take `Brc1ccc2[nH]c3ccccc3c2c1`: the growth inhibition in assay [1] (setting [7]) is 2%; in assay [1] (setting [8]), 33%; in assay [1] (at 50.0 µM) it was 57.7%; in assay [2] (setting [7]), -4%; in assay [2] (setting [8]) it was 67%; in assay [2] (at 50.0 µM) it was 44.9%. In addition, the growth inhibition in assay [3] (setting [7]) was -3%; in assay [3] (setting [8]), 47%; in assay [3] (at 50.0 µM) it was 86.8% (active); in assay [4] (setting [7]), -2%; in assay [4] (setting [8]) it was 65%; in assay [4] (at 50.0 µM), 54.2%. The growth inhibition in assay [5] (setting [7]) is 3%; in assay [5] (setting [8]) it was 57%; in assay [5] (at 50.0 µM), 55.2%; in assay [6] (setting [7]), 4%; in assay [6] (setting [8]), 75% (active); in assay [6] (at 50.0 µM), 90% (active).
